# Measured values taken from PubChem BioAssay (EPA / NIEHS).
# The source made the active and inactive calls. Rule for the calls: active = hit-call score of the fitted dose curve at least 0.9, where 1 is the maximum; inactive = score below 0.9.
# Assay: CEETOX_H295R_MTT_cell_viability: Viability Assessment in the CeeTox HT-H295R MTT Assay (AID 2283718);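 for AC50: curve fitted both ways so AC50 may mark viability loss or gain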
# Experimental: CEETOX_H295R is a cell-based, multiplexed-readout assay that uses H295R, a human adrenal gland cell line, with measurements taken at 48 hours after chemical dosing in a 96-well plate.CEETOX_H295R_MTT_cell_viability is one of 23 assay component(s) measured or calculated from the CEETOX_H295R assay. It is designed to make measurements of cell number, a form of viability reporter, as detected with […] signals by MTT cytotoxicity assay technology.The assay component endpoint CEETOX_H295R_MTT_cell_viability was analyzed with bidirectional fitting relation to DMSO as the negative control and baseline of activity. Using a type of viability reporter in the MTT cytotoxicity assay, gain or loss-of-signal activity can be used to monitor cellular processes to understand changes in proliferation. To generalize the intended target to other relatable targets, this assay endpoint is annotated to cell cycle, where the subfamily is proliferation.
# Cell culture and media preparation procedures were conducted in accordance with OECD Test No. 456 guidelines, with minor modifications. H295R cells (ATCC CRL-2128) were expanded for 5 passages and frozen in batches in liquid nitrogen. Prior to the steroidogenesis assay, H295R cells were thawed and passed at least 4 times. The maximum passage was 10. Cells were maintained in a 1:1 mixture of DMEM/F12 supplemented with 5ml/L ITS+ Premix (BD Bioscience) and 12.5 ml/L Nu-Serum (BD Bioscience). After seeding cells into 96-well plates at 50-60% confluency, cells were allowed to adhere overnight. Prior to chemical testing, culture medium was replaced with 175 uL medium containing 10 uM forskolin to stimulate steroidogenesis for 48 hours. Following prestimulation, forskolin medium was replaced with medium containing test chemical solubilized in DMSO (ensuring a final concentration of 0.1% DMSO). Test chemicals were incubated for 48 hours, then the medium was removed and split into 2 vials containing approximately 75uL each, and stored at -80 C prior to hormone analysis. For steroid quantification, media samples were shipped to OpAns, LLC (Durham, NC) on dry ice, and samples were thawed to room temperature prior to liquid-liquid extraction. Steroid hormones were extracted from media samples using methyl tertbutyl ether (MTBE). An extra derivatization with dansyl chloride was included for estrogen (estrone and estradiol) detection only. Steroid hormones were separated by HPLC, eluted using a reverse phase C18 gradient with electrospray positive ionization, followed by quantification by tandem mass spectrometry (MS/MS). Data were acquired on a MassHunter Workstation Acquisition version B03.01 (Agilent Technologies, Inc.) and processed using MassHunter Quantitative Analysis for QQQ. Accuracy was determined for each hormone analyte from 3 standards to determine upper and lower limits of quantification (ULOQ and LLOQ, respectively) using a 7-point standard curve. Precision and accuracy of the extraction and quantification methods were calculated as the percent relative standard deviation (%RSD) of the spiked standards and percent spiked standard recovered, respectively. The goal was to achieve 100% accuracy (i.e., recover all spiked-in standard at quantification with minimal loss during run time) and good precision (i.e., have %RSD <15% to ensure reproducibility). Test medium was removed following chemical exposure, and cell viability was evaluated in the same wells by MTT. MTT procedures were as follows: after removal of test medium, 500 uL of 0.5 mg/ml of 3-[4,5-dimethylthiazol-2-y]2,5-diphenyltetrazoliumbromide solution was added to the cells. Following a 4-hour incubation at 37 C and 5% CO2 to allow formazan-crystal formation, the MTT solution was removed and blue formazan salt crystals were solubilized using 500uL anhydrous isopropanol with shaking for 20 minutes. Absorbance was read at 570 and 650nm using a Packard Fusion microplate reader. […]
SMILES,AC50,outcome
Nc1nc(=S)c2[nH]cnc2[nH]1,2.52 µM (active),
CC(=O)[C@@]1(O)CC[C@H]2[C@@H]3CCC4=CC(=O)CC[C@]4(C)[C@H]3CC[C@@]21C,,inactive
O=C1c2c(O)cccc2Cc2cccc(O)c21,,inactive
Oc1ccccc1O,,inactive
Nc1nc(Cl)nc2c1ncn2[C@H]1C[C@H](O)[C@@H](CO)O1,0.109 µM (active),
Oc1ccc(O)cc1,,inactive
CC(C)(O)c1ccc(CNC(=O)c2cccnc2Oc2ccc(F)cc2)cc1,,inactive
O=C1OC(c2ccc(O)cc2)(c2ccc(O)cc2)c2ccccc21,,inactive
Cc1cc(Cc2ccc(N)c(C)c2)ccc1N,,inactive
Cc1c(C)c2c(c(C)c1O)CCC(C)(COc1ccc(CC3SC(=O)NC3=O)cc1)O2 (centres undefined),0.0321 µM (active),
CCC(C)N(C)C(=O)c1cc2ccccc2c(-c2ccccc2Cl)n1 (centres undefined),,inactive
O=C(O)CN(CC(=O)O)CC(=O)O,,inactive
CCN(CC)CCOc1ccc(C(=C(Cl)c2ccccc2)c2ccccc2)cc1,,inactive
COc1ccc(C(=O)Nc2nc3ccccc3c(NCc3ccccc3)c2C#N)cc1,0.909 µM (active),
CC(=O)O[C@]1(C(C)=O)CC[C@H]2[C@@H]3C=C(Cl)C4=CC(=O)[C@@H]5C[C@@H]5[C@]4(C)[C@H]3CC[C@@]21C,,inactive
O=C(Oc1ccccc1)c1cccc(C(=O)Oc2ccccc2)c1,,inactive
CCCCc1nc2cccnc2n1Cc1ccc(-c2ccccc2-c2nnn[nH]2)cc1,,inactive
CC(COCC(C)OC(=O)c1ccccc1)OC(=O)c1ccccc1 (centres undefined),,inactive
CC1=C(C)S(=O)(=O)CCS1(=O)=O,,inactive
NC(=Nc1ccccc1)Nc1ccccc1,,inactive
S=c1[nH]c2ccccc2s1,,inactive
CN(C)C(=O)NC1(c2ccccc2)CCN(CCC[C@]2(c3ccc(Cl)c(Cl)c3)CCCN(C(=O)c3ccccc3)C2)CC1,,inactive
C=CCc1ccc(OC)c(OC)c1,0.102 µM (active),
CCCCCCCCCC[N+](C)(C)[O-],,inactive
